Assay results as given in PubChem BioAssay.
The source made the active and inactive calls. Rule as the data show it: active = inhibition above about 25%; inactive = the rest.

assay: VP16 transactivation inhibitors, counter-screen for SRC1 inhibitor project, cell-based, luminescence, high throughput (AID 588824); settings: cell-based VP16 transactivation luciferase luminescence; at 3.6 µM; stronger effect = higher value

| SMILES | inhibition |
| --- | --- |
| CC(C(=O)Nc1ccon1)N1C(=O)c2ccccc2S1(=O)=O (centres undefined) | 11.8% (inactive) |
| COc1ccc(CN2CCN(C(=O)CCC(=O)Nc3nnc(C(F)(F)F)s3)CC2)cc1F | -4.2% (inactive) |
| O=[N+]([O-])c1ccc(CSc2ccc(S(=O)(=O)N3CCOCC3)cn2)cc1 | 0.46% (inactive) |
| c1cncc(CNC2CCCc3ccccc32)c1 (centres undefined) | -8.78% (inactive) |
| COc1ccccc1N1CCN(C(=O)C2CCN(S(=O)(=O)c3ccc4c(c3)CC(C)N4C(=O)C3CC3)CC2)CC1 (centres undefined) | 5.48% (inactive) |
| CCOC(=O)c1c(-c2ccccc2)csc1NC(=O)c1nn(CC)cc1Br | -7.57% (inactive) |
| COc1ccc(CN(C(=O)CSc2nnc(-c3c[nH]c4ccccc34)o2)c2ccc(F)cc2)cc1OC | -22.2% (inactive) |
| COc1ccccc1/C=C\C(=O)NCC(=O)N/N=C/c1cccc(OC)c1O | 14.2% (inactive) |
| O=C(NCc1ccncc1)C1CCCN(S(=O)(=O)c2ccc(Br)cc2)C1 (centres undefined) | 14.6% (inactive) |
| COc1ccc(N(Cc2cc3cc(OC)ccc3[nH]c2=O)S(=O)(=O)c2ccc(NC(C)=O)cc2)cc1 | -1.84% (inactive) |
| COc1ccc(-c2cc(C(=O)N(C)CC(=O)Nc3cccc(F)c3)c3ccccc3n2)cc1OC | -8.17% (inactive) |
| CC(C)Cn1c(N)c(C(=O)COC(=O)CC23CC4CC(CC(C4)C2)C3)c(=O)n(C)c1=O | 34.8% (active) |
| COc1ccc(OC)c(NC(=O)c2cc(-c3c(C)cc(C)cc3O)n[nH]2)c1 | 6.02% (inactive) |
| CCc1nnc(NC(=O)CCC(=O)NCc2ccccc2Cl)s1 | 6.37% (inactive) |
| Nc1nc(Cl)nc2ccc(Br)cc12 | -0.41% (inactive) |
| COc1cccc(C2=CC(=O)CC(C)(C)C2)c1 | 14.3% (inactive) |
| Cc1cc(C)c2nc(NNC(=O)c3ccc(S(=O)(=O)N4CC(C)CC(C)C4)cc3)sc2c1 (centres undefined) | 30.2% (active) |
| CN1C(=O)[C@H](Cc2ccc([N+](=O)[O-])cc2)NC1=S | 26.4% (active) |
| Cn1c2ccccc2c(=O)c2ccc(C#CC3(O)CCCCC3)cc21 | -43.1% (inactive) |
| O=C(CNC(=O)Cc1ccccc1)N=Nc1c(O)n(Cc2ccc3c(c2)OCO3)c2ccccc12 | 3.04% (inactive) |

| SMILES | inhibition |
| --- | --- |
| NC(=O)c1ccc(N2CCN(S(=O)(=O)c3ccccc3)CC2)c([N+](=O)[O-])c1 | 31.9% (active) |
| Cc1cc[n+](CC(=O)Nc2cccc(C)c2)cc1 | 1.99% (inactive) |
| CCN1CCS/C1=C/C=C/C1=[N+](CC)CCS1 | 47% (active) |
| CC(C)(CNC(=O)c1ccc(-c2cccc(C(F)(F)F)c2)o1)N1CCOCC1 | -0.96% (inactive) |
| CC1CN(c2nc3ccccc3nc2SCC(=O)Nc2cccc(C(F)(F)F)c2)CC(C)O1 (centres undefined) | 5.85% (inactive) |
| CCCCCC(=O)N1CCN(S(=O)(=O)c2ccc3c(c2)OCCO3)CC1 | -1.65% (inactive) |
| Clc1ccc(C2NCCc3sccc32)cc1 (centres undefined) | 8.67% (inactive) |
| Cc1ccoc1C(=O)NCCNC(=O)c1occc1C | -15.1% (inactive) |
| COc1cccc(-c2cc(C(=O)Nc3cc(C)n(Cc4ccc(Cl)cc4)n3)no2)c1 | 18.9% (inactive) |
| CC1Cc2ccccc2N1S(=O)(=O)c1cccc(C(=O)N2CCN(c3ncccn3)CC2)c1 (centres undefined) | 77.4% (active) |
| Cc1ccc(NC(=O)c2cnc(N3CCN(c4ccccn4)CC3)c3ccccc23)c(Br)c1 | 17.7% (inactive) |
| CC1CC(C)CN(c2ncnc3c2cnn3-c2ccc(Cl)cc2)C1 (centres undefined) | -50.9% (inactive) |
| Cc1cccc(Oc2ncnc(N)c2[N+](=O)[O-])c1C | 5.89% (inactive) |
| Cc1ccccc1C(=O)Nc1cc(NC(=O)c2ccccc2C)cc(C(=O)O)c1 | -11.4% (inactive) |
| COc1ccc(-n2nc(C(=O)NCC(=O)Nc3cc(OC)c(OC)c(OC)c3)c3ccccc3c2=O)cc1OC | -6.14% (inactive) |
| N#Cc1ccc(Oc2ccc(C(F)(F)F)cc2NC(=O)c2ccc(F)cc2)cc1 | 1.11% (inactive) |
| S=C1SCN(Cc2ccccn2)CN1Cc1ccco1 | -1.66% (inactive) |
| COc1cc(S(=O)(=O)NCc2ccccc2Cl)ccc1-n1cnnn1 | -5.92% (inactive) |
| Cc1ccc(-n2c(C)nn(CC3CC3)c2=O)cc1 | -3.08% (inactive) |
